Where “and” joins values, the source holds several entries; their conditions need not be identical. Equal entries are not always repeated. Unmarked numbers belong to inactive results. Calls of active or inactive are those of the source. The rule behind the calls is not given here.
How the values were obtained:
[1] = target: Nuclear receptor subfamily 1 group I member 2 (Rattus norvegicus) (UniProt Q9R1A7); experiment: qHTS assay for small molecule activators of the rat pregnane X receptor (rPXR) signaling pathway (AID 651751); details: rPXR reporter cells, luciferase (One-Glo), 24 h
Nuclear receptor subfamily 1 group I member 2 (Rattus norvegicus), sequence (Q9R1A7 whole entry, looked up): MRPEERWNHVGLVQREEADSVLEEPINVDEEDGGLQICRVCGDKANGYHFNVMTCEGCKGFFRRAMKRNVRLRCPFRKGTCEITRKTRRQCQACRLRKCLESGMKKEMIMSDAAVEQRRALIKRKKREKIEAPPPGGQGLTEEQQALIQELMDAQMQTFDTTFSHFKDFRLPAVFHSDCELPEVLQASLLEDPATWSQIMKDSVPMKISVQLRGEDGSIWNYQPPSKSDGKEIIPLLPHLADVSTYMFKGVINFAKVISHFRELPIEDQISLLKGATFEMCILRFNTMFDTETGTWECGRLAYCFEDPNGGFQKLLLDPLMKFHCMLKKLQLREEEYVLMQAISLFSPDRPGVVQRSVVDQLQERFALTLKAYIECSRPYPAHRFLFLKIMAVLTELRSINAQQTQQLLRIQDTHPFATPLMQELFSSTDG

[2] = qHTS assay for small molecule activators of the human pregnane X receptor (PXR) signaling pathway (AID 720659); details: DPX-2 HepG2 CYP3A4-luciferase, 24 h; series mostly up to 92.3 µM
Note: 0% is about no effect.

Compound | max response [1] | outcome [2]
CCOC(=O)C(C)(C)Oc1ccc(Cl)cc1 | 2.24% | inactive
N[C@@H](Cc1c[nH]c2ccc(O)cc12)C(=O)O | 2.83% | inactive
CN(C)CCOC(c1ccccc1)c1ccccc1 | 2.67% | –
CC(C)NCC(O)c1ccc(O)c(O)c1 (stereo unspecified) | -3.83% and 3.86% | –
Nc1c2c(nc3ccccc13)CCCC2 | 4.58% | inactive
Nc1ccn([C@H]2CC[C@@H](CO)O2)c(=O)n1 | 4.04% and 0.741% | inactive
Cc1cn([C@H]2C=C[C@@H](CO)O2)c(=O)[nH]c1=O | 0.921% and -1.01% and -5.21% | inactive
COc1ccc2[nH]cc(CCNC(C)=O)c2c1 | 3.19% and 0.0273% and 3.25% | inactive
CC(C)(Oc1ccc(C2CC2(Cl)Cl)cc1)C(=O)O (stereo unspecified) | 27.5% | inactive
